# Laboratory results reported in PubChem BioAssay (NCI).
# This is part of a sample that, as a whole, favours compounds with a hit. Of some 83,000 tested, about 20% had one in any assay.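 Assay: single dose, 48 h. Readout: percent growth (0 = no net growth; negative = cell death). Active: <10.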 Unmarked numbers belong to inactive results. Activity calls are given as the source filed them.
# System: SK-OV-3 ovarian
# Test: NCI-60 one-dose screen, 48 h (100 = growth as untreated, 0 = no growth, -100 = all killed)
# Conditions: 10 µM unless noted
row,SMILES,growth
1,CCOC(=O)C1=C(C)NC(SCc2nnc(-c3ccc(Cl)cc3)o2)=NC1c1ccc(Cl)cc1 (stereo not drawn),82.6%
2,O=Cc1ccc2nc(C(Cl)(Cl)Cl)ccc2c1,90.5%
3,CCCc1n(Cc2ccc3ccccc3c2)c2ccccc2[n+]1Cc1ccc2ccccc2c1,-21.5% (active)
4,CC(CN1CCN(CCOCCO)CC1)CN1c2ccccc2Sc2ccc(Cl)cc21 (stereo not drawn),90.4%
5,Clc1ccc(Nc2ncnc3c2sc2ncccc23)c(Cl)c1,25.5%
6,COc1ccc(/C=C(/C(=O)N2CCN(c3ccccc3)CC2)c2cc(OC)c(OC)c(OC)c2)cc1O,30.4%
7,C#CCNC(=S)N/N=C(\C)c1ccccn1,30.8%
8,CC(C)NC(=O)OCC#CCOC(=O)NC(C)C,94.8%
9,Cc1cc(C)c2c(n1)sc1c(Nc3ccc(Cl)cc3Cl)ncnc12,22.2%
10,CCCCn1cnc(-c2cc(-c3ccccc3)cc(C(F)(F)F)c2)n1,105%
11,O=C1c2ccccc2C(=O)c2c1oc1ccc3ccccc3c21,114%
12,COC1=CC(c2ccc[nH]2)=N/C1=C\c1[nH]c(C)c(C(=O)CCCCCCCCC(=O)O[C@H]2CC[C@H]3C4CCc5cc(O)ccc5C4CC[C@]23C)c1C (stereo partly drawn),49.2%
13,CCSc1ccc([C@@H]2[C@@H](N)C(=O)N2c2cc(OC)c(OC)c(OC)c2)cc1,44%
14,COc1ccc2[nH]cc(C(c3ccc(Cl)cc3)N3CCCC3)c2c1 (stereo not drawn),109%
15,Oc1[nH]c2ccc(Cl)cc2c1/C=c1/ccc2c(c1)N=C(c1ccc(F)cc1)N=2,87.4%
16,COc1cc(-c2csc(NC(=O)Nc3cccc(C(F)(F)F)c3)n2)cc(OC)c1OC,80.7%
17,O=C(Cc1ccc(Nc2ccnc(C(F)(F)F)c2)cc1)N/N=C/c1ccccc1O,17.1%
18,COc1ccc2nc(C)cc(Nc3ccccc3O)c2c1,-41.5% (active)
19,C[C@]12CCc3nc(Nc4ccc(O)cc4)sc3C1=CC[C@@H]1[C@@H]2CC[C@]2(C)/C(=N/NC(N)=S)CC[C@@H]12,-19% (active)

row,SMILES,growth
1,CN(C)CCOc1nc2c3cccnc3cc(-c3cccc(Cl)c3)c2c2ncccc12,45%
2,Oc1[nH]c2ccccc2c1/C=c1/ccc2c(c1)N=C(c1ccc(C(F)(F)F)cc1)N=2,82.7%
3,COc1ccc(/C(=C\c2ccc3c(c2)OCO3)C(=O)Nc2nc3ccc(F)cc3s2)cc1OC,100%
4,O=C(Nc1ccccc1Cl)Oc1ccc2ccccc2c1,93.5%
5,Nc1nc2c(c3ncccc13)C(c1ccccc1)Cc1ncccc1-2 (stereo not drawn),87.3%
6,COc1ccccc1NC(=O)OCC12COCN1COC2,105%
7,COc1cc2c(cc1C)NC(=O)/C2=C\c1c[nH]c2ccccc12,97.4%
8,C=C(C)[C@@H]1CC[C@]2(C)[C@H](CC=C3[C@@H]4C[C@](C)(C(=O)N5CCN(C)CC5)CC[C@]4(C)CC[C@]32C)[C@@]1(C)CCC#N,63.3%
9,COc1ccc(NC(=O)/C=C/c2ccc(Cl)c(Cl)c2)cn1,101%
10,CC(C)c1[nH]ncc1-c1nc2ccc3[nH]ncc3c2c2c1CCCC2,16.5%
11,COc1ccc(NC(=O)c2ccc(C(F)(F)F)nc2Nc2ccc(Cl)cc2C)cc1Cl,45.4%
12,NCCCOc1cc2ccccc2cc1C(=O)NCCCOc1cc2ccccc2cc1C(=O)Nc1ccc(Cl)cc1O,-80.4% (active)
13,C/C=C(\C)C(C(=O)NC1CCCCC1)N(C(=O)C1CCc2cc(F)ccc2O1)c1ccc([N+](=O)[O-])cc1 (stereo not drawn),90.5%
14,O=C(Cn1nncc1CN1C(=O)CSC1=O)Nc1ccc(F)cc1,90.8%
15,CCC(C)C1NC(=O)c2nc(oc2-c2ccccc2)-c2csc(n2)-c2csc(n2)-c2nc(oc2C)-c2coc(n2)CNC(=O)C(C(C)CC)NC1=O (stereo not drawn),-89.2% (active)
16,C=CCn1c(C)nc2cc(Nc3nc(N4CCCC4)nc4nc[nH]c34)ccc21,59%
17,Clc1ccc(Nc2ncnc3c2sc2ncccc23)cc1,28.6%
18,Cc1ccc(NC(=O)c2nc(S(C)(=O)=O)oc2-c2ccc(F)cc2)cc1Nc1ccc2ncn(C)c(=O)c2c1,107%
19,CCCCNCC(O)c1cc(-c2ccc(C(F)(F)F)cc2)nc(-c2ccc(C(F)(F)F)cc2)c1 (stereo not drawn),-75.8% (active)
